# Luc counter – blocks Kinase-Glo luciferase, a counter-screen artifact. Q27757. Kinase-Glo luciferase, ATP luminescence, 8 min. Potency, µM (doses to about 38.3 µM), most hits filed as inhibitors. hit rate 0.28% among 200,000. AID 1379; further: nearly all actives have a fitted effect of over 60% in size
#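 Kinase-Glo luciferase light output from ATP and luciferin was measured with 10 uM ATP, within the enzyme's linear range. Buffer: 50 mM imidazole pH 7.2, 50 mM KCl, 7 mM MgCl2, 0.01% Tween 20, 0.05% BSA; luminescence read after 8 min at ambient temperature.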
# HTT ATP protect – cytoprotection in Huntington HTT-Q103 PC12 cell model; Potency, µM (doses to about 56.4 µM), hits mostly activators; AID 1471; PC12 HTT-Q103 induced, cytoprotection, ATP luminescence, 40 h; hit rate 0.14% among 230,000; further: nearly all actives have a fitted effect of over 45% in size
#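 Compounds were screened for protection of PC12 cells against cell death after tebufenozide induction (100 nM final) of mutant Huntingtin exon 1 (Q103) fused to GFP.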
# ALDH1A1 block – blocks purified human ALDH1A1 activity; P00352; Purified ALDH1A1, NADH fluorescence, propionaldehyde substrate; Potency, µM (top dose mostly 75.3 µM), actives largely listed as inhibitors; hit rate 7.3% among 220,000; AID 1030; active means well fitted inhibition curve with a large enough effect, not every such curve was filed as active; inconclusive means small, poorly fitted or top-dose-only effect, or another doubt; inactive means no such curve, though single readings can be large or run the other way
# Target sequence (P00352 whole entry, looked up): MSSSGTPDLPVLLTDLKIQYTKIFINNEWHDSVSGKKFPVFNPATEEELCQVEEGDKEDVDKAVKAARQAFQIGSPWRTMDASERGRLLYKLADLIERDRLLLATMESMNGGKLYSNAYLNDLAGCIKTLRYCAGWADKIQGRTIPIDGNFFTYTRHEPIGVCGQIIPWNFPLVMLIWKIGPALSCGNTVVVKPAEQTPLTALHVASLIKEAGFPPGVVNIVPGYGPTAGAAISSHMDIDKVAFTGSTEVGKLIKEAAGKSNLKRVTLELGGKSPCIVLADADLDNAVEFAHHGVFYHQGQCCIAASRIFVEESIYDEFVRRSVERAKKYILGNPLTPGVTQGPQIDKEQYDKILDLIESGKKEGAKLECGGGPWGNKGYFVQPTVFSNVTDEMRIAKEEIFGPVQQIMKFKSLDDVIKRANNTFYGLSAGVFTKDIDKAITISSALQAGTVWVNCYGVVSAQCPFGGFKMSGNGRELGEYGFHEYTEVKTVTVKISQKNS
# LMNA splice mod – LMNA splicing modulation; HeLa LMNA splicing GFP/RFP minigene ratio, 48 h; Potency, µM (doses to about 46.1 µM), actives largely listed as inhibitors; hit rate 0.01% among 200,000; active means well fitted inhibition curve with a large enough effect in the signal ratio, with a control signal flat, not every such curve was filed as active; inconclusive means small, poorly fitted or top-dose-only effect, or effect the other way, or a change in a side signal; the % refers to the signal ratio
#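 Read-out is the ratio of GFP to DsRed2 object intensity, acquired by 488 nm laser-scanning cytometry on HeLa lamin A-EGFP minigene reporter cells. Compound incubation 48 hrs at 37 °C in Opti-MEM with 2% FBS; DMSO 0.5% final.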
# HTT aggregate – inhibitors of mutant huntingtin aggregate formation in PC12 cells | hit rate 1.1% among 220,000 | Potency, µM (highest dose often 46.1 µM), usual class: inhibitors | AID 1688 | PC12 HttQ103-GFP aggregates, Acumen cytometry, 40 h; further: nearly all actives have a fitted effect of over 60% in size
#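 Ecdysone-promoter PC12 model expressing HTT exon 1 Q103 fused to GFP, induced by tebufenozide at 100 nM final. Compounds titrated; aggregates sized 1–25 µm scored on a 488 nm laser cytometer.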
# HPGD inh – inhibitors of human 15-hydroxyprostaglandin dehydrogenase (HPGD). P15428. purified HPGD, NADH fluorescence kinetic, PGE2 substrate. Potency, µM, actives largely listed as inhibitors. hit rate 4.3% among 150,000; active means well fitted inhibition curve with a large enough effect, not every such curve was filed as active; inconclusive means small, poorly fitted or top-dose-only effect, or another doubt; inactive means no such curve, though single readings can be large or run the other way
#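 NADH formation kinetics: reaction with 30 uM PGE2 and 1 mM NAD+ (final), 20 nM enzyme, Tris-HCl pH 8 with Tween 20, after 15 min compound preincubation at room temperature. Fluorescence change, last versus first of five reads.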
# Numbers stand for hits; . = inactive; ? = inconclusive; / = no result given; [ ] = remark or other dose. An excerpt weighted towards active compounds, which were near 9% of everything screened. Unless noted, the call rests on the fitted dose curve; in most records, active means well fitted curve in the direction sought with a large enough effect; inconclusive means small, poorly fitted or top-dose-only effect, or another doubt; inactive means no such curve, though single readings can be large; an effect the other way counts as inactive or inconclusive.
SMILES,Luc counter,HTT ATP protect,ALDH1A1 block,LMNA splice mod,HTT aggregate,HPGD inh
O=C1C2C3C=CC(C3=C3CCCCC3)C2C(=O)N1c1ccccc1 (configuration not stated),.,.,10µM,.,.,.
COc1cccc(CNC(=O)c2ccc(S(=O)(=O)N3CCCC3)cc2)c1,.,.,13µM,.,.,.
Cc1ccc(-c2cc(C(F)F)n3ncc(C(=O)Nc4cn(C)nc4C)c3n2)cc1,.,.[10 µM],.,?,.[9.22 µM],/
N#Cc1c(NC(=O)CSc2ncnc3sccc23)oc(-c2ccco2)c1-c1ccco1,.,.[10 µM],10µM,.,.,?
O=C(O)/C(=C/c1ccco1)NC(=O)c1ccccc1,.,.[10 µM],.,.,?,.
CC(C(=O)OCC(=O)c1ccc([N+](=O)[O-])cc1)N1C(=O)C2C3CCC(C3)C2C1=O (configuration not stated),.,.,3.16µM,/,.,/
COCCOC(=O)CSc1ncccc1-c1nc2cc(C)c(C)cc2[nH]1,13µM,.,?,.[9.22 µM],.,/
CC(C)NC(=S)NC1(C)CCS(=O)(=O)C1 (configuration not stated),.,.[10 µM],.,.,.,.
COc1ccc(C(NC(=O)c2ccc(F)cc2)c2ccccc2)cc1 (configuration not stated),/,.[10 µM],22µM,.,.,/
Clc1ccc(CN(Cc2ccccc2)C(c2cccs2)c2nnnn2C2CCCC2)cc1 (configuration not stated),.,.,.,?,.,.
Cn1c(=O)c2c3c(sc2n2cnnc12)CCC3,.,.,.,.,.,.
CCOc1cc(/C=C\c2[nH]c(=O)[nH]c(=O)c2[N+](=O)[O-])ccc1OC(C)CC (configuration not stated),.,2.51µM,.,?,?,?
CC(=O)c1cccc(NC(=S)NCc2ccco2)c1,.,.[10 µM],.,.,.[9.22 µM],/
Cc1ccc(OC(C)C(=O)N2CCN(CCc3ccccn3)CC2)cc1C (configuration not stated),/,/,/,.,/,/
COc1cc(C(Nc2ccc3c(c2)OCO3)C(=O)NC2CCCCC2)cc(OC)c1OC (configuration not stated),.,.,0.63µM,.,.,.
O=C1C2C3C=CC(C3=C(c3ccccc3)c3ccccc3)C2C(=O)N1Cc1ccccc1 (configuration not stated),.,.,1.12µM,?,.[9.22 µM],39.8µM
Clc1ccc2[nH]cc(-c3nnnn3-c3ccc4ccccc4c3)c2c1,.,.[10 µM],9.5µM,.,.,.
CCOC(=O)c1sc(NC(=O)c2cccs2)cc1C,?,.,?,.,.,?
COc1ccc(NC(=O)C2CCN(Cc3cnn(-c4ccccc4)c3-n3cccc3)CC2)cc1OC,.,.,?,?,?,.
CCOC(=O)C1=NOC2C(=O)N(c3ccc(Cl)cc3Cl)C(=O)C12 (configuration not stated),.,?,0.708µM,/,.,/
OCc1ccccc1,/,?,.,.,.,.
Cc1ccccc1NC(=O)Nc1ccc(C(F)(F)F)cc1,.,.,.,/,11µM,/
CCNc1ccc(S(=O)(=O)N(C)C)cc1NCC(=O)Nc1ccccc1Br,.,.,25µM,.,.,/
Cc1ccc(C(=O)NC2CCS(=O)(=O)C2)cc1S(=O)(=O)N1CCCCCC1 (configuration not stated),.,.[10 µM],.,/,.,/
O=c1cc(-c2ccc(O)c(O)c2)oc2ccccc12,.,.,25µM,/,/,7.1µM
SMILES,Luc counter,HTT ATP protect,ALDH1A1 block,LMNA splice mod,HTT aggregate,HPGD inh
CCN(CC)CCN1C(=O)C(O)=C(C(C)=O)C1c1ccc(OC)c(OC)c1 (configuration not stated),.,.,18µM,.,?,.
COC(=O)c1ccccc1COn1c(=O)c(C)[n+]([O-])c2ccccc21,.,.,22µM,.,?,.
COc1ccc(Br)cc1CNC(=O)C1CCN(S(=O)(=O)N2CCCCC2)CC1,.,.[0.074 µM],13µM,.[0.0737 µM],.,.
N#C/C(=C\c1cccs1)C(=O)NCc1cccnc1,.,.[10 µM],.,.,?,.
CN(C)CCCN(Cc1ccccc1)C(=S)Nc1cccc(C(F)(F)F)c1,/,/,.,?,0.0006µM,/
CCN1CCN(C(=O)c2ccc(CSc3ccc(C)cc3)cc2)CC1,.,.,?,.,.,14.1µM
Cc1[nH]c2ccccc2c1NC(=O)CN1CCN(C(=O)c2ccco2)CC1,/,.[10 µM],6.3µM,/,.[9.22 µM],/
C=CCn1c(SCC#N)nc2c(c1=O)C(C)(C)Cc1ccccc1-2,.,.[10 µM],?,.,10µM,.
Cc1ccc(OCCn2cnc3cc([N+](=O)[O-])ccc3c2=O)cc1,.,.[10 µM],.,.,?,/
O=C(Cc1ccccc1[N+](=O)[O-])Nc1nccs1,/,.[10 µM],/,/,.[9.22 µM],/
COc1cccc2c1C(=O)c1c(O)c3c(c(O)c1C2=O)C[C@@](O)(C(=O)CO)C[C@@H]3OC1CC(N)C(O)C(C)O1 (some centres not stated),/,.,/,?,2.5µM,/
CSc1ccc(/C=N/N2CCN(Cc3ccc(C)cc3C)CC2)cc1,.,.[1.9 µM],.,.,.[9.22 µM],/
NS(=O)(=O)c1ccc(CCNC2CC(=O)N(CCc3ccccc3)C2=O)cc1 (configuration not stated),.,.,?,.,.,.
Cc1cccc(N2C(S)=C(C#N)C(=O)NC2c2ccco2)c1 (configuration not stated),.,.[10 µM],.,/,.[9.22 µM],/
CC(C)(C)OC(=O)N1CCC(c2c(C(=O)N3CCCCC3)cnn2-c2ccc(F)cc2F)CC1,/,/,/,.,/,/
O=c1cc(CO)oc(C(Nc2ccccn2)c2ccccc2Cl)c1O (configuration not stated),.,?,5µM,/,.,/
Cc1nc(SCC(=O)NCc2ccccc2)c2oc3ccccc3c2n1,.,.,.,.,.,.
CCCn1c(NC(=O)c2ccco2)nc2ccccc21,.,.,.,.,?,.
COc1ccc(C)cc1-n1[nH]nnc1=S,.,.,10µM,?,.,/
CCOc1ccccc1N1CSC2=C(C#N)C(c3c(OC)ccc4ccccc34)CC(=O)N2C1 (configuration not stated),.,.,4.5µM,.,.,7.1µM
CCOc1ccccc1NC(=S)NCc1ccco1,.,.[10 µM],28µM,.,.,.
CC(C)(C)c1ccc(-c2nc(NCc3cccnc3)c3ccccc3n2)cc1,.,.[0.074 µM],.,?,?,.
Cc1cccc(Cc2cnc(N3C(=N)SC(C)C3=O)s2)c1 (configuration not stated),.,.,.,?,22µM,/
CSC1=N/C(=C\c2ccccc2F)C(=O)S1,/,.,.,.,.,/
CCOC(=O)c1[nH]nc2c1C(=O)N(Cc1ccccc1)C2=O,.,.,?,?,.,8.9µM
COc1ccc(Cn2ccn(Cc3cccc(C)c3)c(=O)c2=O)cc1,/,/,/,.,/,/
CCOC(=O)C1CCN(C(=O)CCCN2C(=O)c3ccccc3C2=O)CC1,.,.[10 µM],?,.,.,.
CC(=O)c1cc(NC(=O)c2cccc(C(F)(F)F)c2)c(=O)oc1/C=C/N(C)C,.,.,.,.,.,.
CCN(CC)c1ccc(NC(=O)COc2ccccc2C#N)cc1S(=O)(=O)Nc1ccc(OC)cc1,.,.[10 µM],22.4µM,.,.,.
CCNC(=O)C/C(C)=N/NC(=O)C1CCCCC1,.,.[10 µM],.,.,.,.
